Laboratory results from PubChem BioAssay (EPA / NIEHS).
Inconclusive results are not listed. Active and inactive are the calls of the source. How the source made its calls: active means hit-call score of the fitted dose curve at least 0.9, where 1 is the maximum; inconclusive means response in the unintended direction; inactive means score below 0.9.

How the values were obtained:
[1] = molecular target: Cellular tumor antigen p53 (Homo sapiens) (UniProt P04637); experiment: TOX21_p53_BLA_p2_ratio: Tox21 HCT-116 p53 Agonism Beta-lactamase Assay, Ratio, Phase 2 (AID 2283592)
Summary of the method: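 Cleaved-to-uncleaved substrate ratio (460 vs 530 nm) measured in HCT116 cells with an inducible beta-lactamase reporter linked to p53 activity. Compounds incubated 16 h at 37C before 2 h room-temperature CCF4-AM loading.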

[2] = TOX21_p53_BLA_p3_viability: Viability Assessment in the Tox21 HCT-116 p53 Agonism Beta-lactamase Assay, Phase 3 (AID 2283593);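 further: cells exposed to compound for 16 h before reading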
Summary of the method: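 HCT-116 cells (4000/well) rested 5 h at 37C, then got DMSO compounds by pin tool (217-fold dilution) for 16 h at 37C, 5% CO2. After the bla read, CellTiter-Glo was added and luminescence read at 30 min, room temperature.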

[3] = molecular target: Cellular tumor antigen p53 (Homo sapiens) (UniProt P04637); experiment: TOX21_p53_BLA_p3_ratio: Tox21 HCT-116 p53 Agonism Beta-lactamase Assay, Ratio, Phase 3 (AID 2283596)
Summary of the method: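 Cells were seeded at 4000/well, rested 5 h at 37C, then dosed with DMSO compound solutions (217-fold dilution) for 16 h. CCF4-AM substrate was loaded for 2 h at room temperature, and the 460/530 nm emission ratio was fitted for gain of signal versus DMSO.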

[4] = TOX21_p53_BLA_p4_viability: Viability Assessment in the Tox21 HCT-116 p53 Agonism Beta-lactamase Assay, Phase 4 (AID 2283597);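 further: hits lower the luminescence signal meaning cytotoxicity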
Summary of the method: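 Viability is taken as cellular ATP: after 16 h compound exposure of HCT116 cells and a 2 h room-temperature CCF4-AM substrate step, CellTiter-Glo reagent is added and luminescence is measured 30 min later.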

[5] = TOX21_p53_BLA_p5_viability: Viability Assessment in the Tox21 HCT-116 p53 Agonism Beta-lactamase Assay, Phase 5 (AID 2283600)
Summary of the method: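 Viability is taken from cellular ATP content, measured by luciferase luminescence in the same wells after the beta-lactamase ratio read. Cells are seeded at 4000 per well and exposed to DMSO-dissolved compounds, diluted 217-fold, for 16 h.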

[6] = molecular target: Cellular tumor antigen p53 (Homo sapiens) (UniProt P04637); experiment: TOX21_p53_BLA_p5_ratio: Tox21 HCT-116 p53 Agonism Beta-lactamase Assay, Ratio, Phase 5 (AID 2283599)
Summary of the method: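 HCT-116 cells carrying a p53-inducible beta-lactamase reporter were seeded at 4000 cells/well and dosed after 5 h with compound in DMSO (217-fold dilution). After 16 h at 37C, CCF4-AM substrate was added for 2 h, and the 460/530 nm emission ratio was scored as gain-of-signal versus DMSO.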

[7] = molecular target: Cellular tumor antigen p53 (Homo sapiens) (UniProt P04637); experiment: TOX21_p53_BLA_p4_ratio: Tox21 HCT-116 p53 Agonism Beta-lactamase Assay, Ratio, Phase 4 (AID 2283601)
Summary of the method: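 HCT116 cells carrying an inducible beta-lactamase reporter were plated at 4000 cells/well, rested 5 h, then exposed to compounds in DMSO (217-fold dilution) for 16 h at 37C. CCF4-AM substrate was loaded 2 h at room temperature; 460/530 nm emission ratio scored gain-of-signal versus DMSO.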

Measured: outcome

Cellular tumor antigen p53 (Homo sapiens), sequence (P04637 whole entry, looked up): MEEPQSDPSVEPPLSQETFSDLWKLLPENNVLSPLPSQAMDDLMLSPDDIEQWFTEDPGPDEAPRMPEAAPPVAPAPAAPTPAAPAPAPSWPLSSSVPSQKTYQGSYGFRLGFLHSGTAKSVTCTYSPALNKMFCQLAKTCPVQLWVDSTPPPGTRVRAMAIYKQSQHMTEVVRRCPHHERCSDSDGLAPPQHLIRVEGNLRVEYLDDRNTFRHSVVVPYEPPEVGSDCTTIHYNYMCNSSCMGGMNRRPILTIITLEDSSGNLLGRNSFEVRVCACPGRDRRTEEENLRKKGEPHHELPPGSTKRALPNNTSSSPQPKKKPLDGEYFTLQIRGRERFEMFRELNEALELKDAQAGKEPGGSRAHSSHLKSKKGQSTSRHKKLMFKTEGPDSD

CC(C)(O)CCCC1=CCC(C=O)CC1 (centres undefined)
not listed: [6] | [7]
inactive: all other assays above

CCN(C=O)CC
not listed: [6] | [7]
inactive: all other assays above

COc1cc(NS(=O)(=O)c2ccc(N)cc2)nc(C)n1
not listed: [6] | [7]
inactive: all other assays above

CCCN1CCCC[C@H]1C(=O)Nc1c(C)cccc1C
not listed: [5]
inactive: all other assays above

CCCCC(CC)CN1CN(CC(CC)CCCC)CC(C)(N)C1 (centres undefined)
not listed: [6]
inactive: all other assays above

N[C@@H](Cc1cc(I)c(O)c(I)c1)C(=O)O
not listed: [5]
inactive: all other assays above

O=C(O)Cc1ccc(Cl)cc1Cl
not listed: [6] | [7]
inactive: all other assays above

COc1cc2[nH]c(C)c(CCN3CCN(c4ccccc4)CC3)c2cc1OC
not listed: [6] | [7]
inactive: all other assays above

CO[C@@H]1[C@@H](OC(N)=O)[C@@H](O)[C@H](Oc2ccc3c(O)c(NC(=O)c4ccc(O)c(CC=C(C)C)c4)c(=O)oc3c2C)OC1(C)C
not listed: [6] | [7]
inactive: all other assays above

CS(=O)(=O)Nc1cc2occ(NC=O)c(=O)c2cc1Oc1ccccc1
not listed: [6] | [7]
inactive: all other assays above

O=C(O)Cc1ccc(CCNS(=O)(=O)c2ccc(Cl)cc2)cc1
not listed: [6]
inactive: all other assays above
